Structures are written as SMILES. In all, about 320,000 compounds went through this assay and about 2,100 (0.66%) were called active. Roughly 53% stayed inconclusive and do not appear here. The call rests on the fitted dose curve; in most records, active means well fitted inhibition curve with a large enough effect in the signal ratio, with a control signal flat (not every such curve was filed as active); inconclusive means small, poorly fitted or top-dose-only effect, or effect the other way, or a change in a side signal; inactive means flat fitted curve, though single readings scatter; the % refers to the signal ratio. The list comes from a sample in which actives are over-represented; it also holds similar structures and randomly drawn compounds.

These results are taken from PubChem BioAssay AID2685 (National Center for Advancing Translational Sciences (NCATS), 2010).
Potency means the concentration at half of the fitted maximal effect.

This assay in a line: qHTS Assay for Lipid Storage Modulators in Drosophila S3 Cells.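 On cell number change: cells counted by Cell Tracker Red CMTPX staining in the red channel.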 The conditions noted are these: BODIPY lipid droplet fluorescence, 18-24 h, cells fed with added oleic acid; cell number change: measured here: cell count max response; series mostly up to 46.1 µM. In short, it runs like this: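 Laser-scanning cytometry quantifies lipid droplet accumulation (500–530 nm total intensity; droplet/cell object ratio) in oleic acid-fed (400 uM added) Drosophila S3 cells treated with a concentration series. 20 uM Triacsin C defined 100% inhibition.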
For `Cc1ccc(NS(=O)(=O)c2ccc(Cl)s2)cc1S(=O)(=O)N(C)C`, the Potency entry was “inactive” and the cell number change is 9.65%. Turning to `CC1CCN(C(=O)c2ccc3c(c2)NC(=O)/C(=C/c2ccccc2)S3)CC1`, the Potency entry was “inactive” and the cell number change was 3.29%. In the same order, the values of `CC(NC(=O)CN(c1ccc(Cl)cc1)S(C)(=O)=O)c1ccccc1` (stereo not drawn) are “inactive” and 17.6%. The corresponding values for `COc1ccc(CCNC(=O)C2CC3Cn4c(nc5ccccc54)C3N2C)cc1` (stereo not drawn) are “inactive” and -10.7%. For `COc1ccc(NC(=O)C2CCN(S(=O)(=O)c3cccc4cccnc34)CC2)cc1OC`, the Potency entry was “inactive” and the cell number change was determined as -22.5%. Consider `COC(=O)c1cc(NS(=O)(=O)c2ccc(N3CCCCC3)c([N+](=O)[O-])c2)cc(C(=O)OC)c1`, for which the Potency result was “inactive” and the cell number change is -2.76%. The corresponding values for `CCOC(=O)C1=C(C)NC(=O)NC1c1cccc(O)c1` (stereo not drawn) are 20.6 µM (active) and 0.128%. Take `CN(C)CC(=O)N1c2ccccc2CCc2ccc(NC(=O)c3ccc(N)cc3)cc21`: the Potency entry was “inactive”.

Regarding `O=S(=O)(c1ccc(Cl)cc1)N1CCn2c1nc1ccccc12`, the Potency entry was “inactive”. On to `O=C(Oc1ccccc1)c1ccccc1OS(=O)(=O)c1ccccc1`, for which the Potency is 0.517 µM (active). As to `O=C(COC(=O)CNS(=O)(=O)c1cccc(Br)c1)NC(=O)Nc1ccc2c(c1)OCCO2`, the Potency entry is “inactive”.

As for `CCOc1ccc(N=NC2C(=O)N(C(N)=S)N=C2C)cc1` (stereo not drawn), the Potency is 2.31 µM (active) and the cell number change was -27.4%. As for `Cc1nc2ncnn2c(C)c1CCC(=O)NC(C)CCc1ccco1` (stereo not drawn), the Potency result is “inactive” and the cell number change is -25.3%. The corresponding values for `CC(C)Oc1ccc(CNC(=O)Cn2c(=O)c3cccn3c3cccnc32)cc1` are “inactive” and -16.2%. The corresponding values for `CC1CCN(C(=O)c2ccc3c(Cl)c4c(nc3c2)CCCC4)CC1` are “inactive” and 2.72%. The corresponding values for `C=CCNC(=O)/C(C#N)=C\c1cc(Cl)c(OCC)c(OC)c1` are 14.6 µM (active) and -28.8%.

For the compound `COc1cccc(CNC(=O)COc2cccc3c2OC(C)(C)C3)c1`, the Potency entry was “inactive”. For `CNC(=O)c1ccc(OC2CSC2)cc1`, the Potency was 16.4 µM (active) and the cell number change was -3.88%. Take `OCCC1CN(Cc2cc3c(cc2Cl)OCO3)CCN1C1CCCCC1` (stereo not drawn): the Potency entry is “inactive” and the cell number change was 2.14%.

With `OCCCNc1ncnc2oc(-c3ccccc3)c(-c3ccccc3)c12`, the Potency result was “inactive” and the cell number change was 13.3%.

Turning to `Cc1cc2ncn(-c3ncnc4sc5c(c34)CCCC5)c2cc1C`, the Potency entry was “inactive” and the cell number change was 8.27%. In the same order, the values of `O=S(=O)(Nc1ccc(-c2nc3ccccc3o2)cc1)c1ccccc1` are “inactive” and -16.6%. Take `Cc1[nH]c2ccccc2c1C(=O)C(=O)N1CCN(c2ccccc2)CC1`: the Potency result is “inactive” and the cell number change is 8.19%.

`COc1ccc(NS(=O)(=O)c2cccc(C(=O)NCC3(N4CCOCC4)CCCCC3)c2)cc1`: the Potency entry is “inactive” and the cell number change was 1.17%. Take `COC(=O)[C@@H](NC(=O)Nc1ccc(OC)cc1)C(C)C`: the Potency entry is “inactive” and the cell number change was found to be -11.6%. With `CCOC(=O)c1c(NC(=O)CSc2nnc(C)c(=O)[nH]2)sc(C)c1-c1ccc(C)cc1`, the Potency entry is “inactive” and the cell number change amounted to 18.2%. As to `O=C(CCNC(=O)Cn1ccc2ccccc2c1=O)NCc1ccccn1`, the Potency result is “inactive” and the cell number change was 1.28%. Take `Cc1ccc(NC(=O)CSc2nnc(CNC(=O)c3ccco3)o2)cc1`: the Potency entry was “inactive”.

Consider `CC(C)Nc1nc(NC(C)C)nc(SCC(N)=O)n1`, for which the Potency result is “inactive” and the cell number change was -10.2%.

For `O=C(COC(=O)Cn1cnc2ccccc21)Nc1cccc(S(=O)(=O)N2CCOCC2)c1`, the Potency result was “inactive” and the cell number change is -0.979%. For `Nn1c(SCC(=O)Nc2ccccc2)nnc1-c1cccnc1`, the Potency entry was “inactive”.

As to `O=C(c1ccc(N2CCN(C(=O)c3ccccc3)CC2)cc1)c1cccc(F)c1`, the Potency is 2.06 µM (active) and the cell number change was 0.901%.

Turning to `Cc1cc(C)cc(OCCNC(=O)c2ccc(Br)cc2)c1`, the Potency entry was “inactive” and the cell number change is 5.31%. Turning to `COc1ccc(S(=O)(=O)N2CCCC2C(=O)Nc2ccc(C(C)=O)cc2)cc1` (stereo not drawn), the Potency result is “inactive” and the cell number change was determined as -11.3%. In the same order, the values of `Cn1c(SCc2ccc(Br)cc2)nc2ccccc2c1=O` are “inactive” and -15.2%.

Consider `O=C1c2ccccc2C(=O)C1c1ccccc1`, for which the Potency entry was “inactive” and the cell number change came out at 3.81%.

As for `O=C(O)c1nn(CC(=O)N2CCN(c3ncc(C(F)(F)F)cc3Cl)CC2)c(=O)c2ccccc12`, the Potency is 0.82 µM (active) and the cell number change amounted to -1.8%.

With `CC(C)C(c1nnnn1C1CCCCC1)N1CCc2ccccc21` (stereo not drawn), the Potency result is “inactive” and the cell number change was 19.2%.

In the case of `CCc1n[nH]c(=S)n1/N=C/c1ccc(N(CC)CC)cc1`, the Potency entry was “inactive” and the cell number change was -4.64%. Consider `COc1ccccc1CNC(=O)CCS(=O)(=O)c1ccc2c(c1)CC(C)N2C(=O)C1CC1` (stereo not drawn), for which the Potency entry is “inactive” and the cell number change was -19.6%. The corresponding values for `Cc1nnc(SCc2ccc(F)cc2)s1` are 2.06 µM (active) and -1.22%. With `CCOC(=O)c1cc(C)sc1NC(=O)CN1CCN(C(=O)c2ccco2)CC1`, the Potency entry was “inactive” and the cell number change stood at 16.2%.

In the case of `Cc1ccc(S(=O)(=O)Cc2nnnn2-c2ccccc2)cc1`, the Potency result is “inactive” and the cell number change was -3.66%. For the compound `CC1=CN2C(=N)/C(=C/c3ccc(C)o3)C(=O)N=C2S1`, the Potency entry was “inactive” and the cell number change is -10.7%. For the compound `CC(=O)NCCC(=O)Nc1nc(-c2ccccc2Cl)cs1`, the Potency result is “inactive”. On the same count and under the same terms, the value for `CC(NC(=O)CC1Nc2ccccc2NC1=O)c1ccccc1` (stereo not drawn) was “inactive”.
